{
  "source": "ChEMBL document CHEMBL4303122",
  "about": "“Identification of potential treatments for COVID-19 through artificial intelligence-enabled phenomic analysis of human cells infected with SARS-CoV-2” (2020)",
  "note": "Over roughly 1,600 compounds, “Hit score” has its median near 0.13; the highest 2% begin near 0.46. The list comes from a sample in which the highest values are over-represented; it also holds similar structures and randomly drawn compounds.",
  "data": [
    {"tested_on": "SARS-CoV-2", "assay": "Antiviral activity against SARS-CoV-2 (USA-WA1/2020 strain) measured by imaging in HRCE cells at MOI 0.4 after 96 hrs (reported as hit score from 0-1 for on-disease vs off-disease activity: scores >0.6 considered hits)", "assay_type": "functional, Homo sapiens", "values": [
      {"smiles": "CC(C)NCC(O)COc1ccc(COCCOC(C)C)cc1", "note": "(stereo not drawn) [BISOPROLOL]", "Hit score": 0.1972},
      {"smiles": "CCCC[C@H](NC(=O)[C@@H]1[C@@H]2[C@H](CN1C(=O)[C@@H](NC(=O)NC1(CS(=O)(=O)C(C)(C)C)CCCCC1)C(C)(C)C)C2(C)C)C(=O)C(=O)NC1CC1", "Hit score": 0.1004},
      {"smiles": "CC(C)NCC(O)COc1cccc2ccccc12", "note": "(stereo not drawn) [PROPRANOLOL]", "Hit score": 0.3664},
      {"smiles": "C=CCc1ccccc1OCC(O)CNC(C)C", "note": "(stereo not drawn) [ALPRENOLOL]", "Hit score": 0.3773},
      {"smiles": "C[C@H](C(=O)O)c1ccc(-c2ccccc2)c(F)c1", "note": "[ESFLURBIPROFEN]", "Hit score": 0.1907},
      {"smiles": "CO/N=C(\\C(=O)N[C@@H]1C(=O)N2C(C(=O)[O-])=C(C[n+]3cccc4c3CCC4)CS[C@H]12)c1csc(N)n1", "note": "[CEFPIROME]", "Hit score": 0.1204},
      {"smiles": "CCCCc1nc(Cl)c(C(=O)O)n1Cc1ccc(-c2ccccc2-c2nn[nH]n2)cc1", "note": "[CARBOXYLIC ACID METABOLITE]", "Hit score": 0.01747},
      {"smiles": "Oc1c(Cl)cc(Cl)c(Cl)c1Cc1c(O)c(Cl)cc(Cl)c1Cl", "note": "[HEXACHLOROPHENE]", "Hit score": 0.5286},
      {"smiles": "Cc1nc2ccccc2n1Cc1ccc(Cl)cc1", "note": "[CHLORMIDAZOLE]", "Hit score": "-0.04269"},
      {"smiles": "CC(C)(C)NC[C@H](O)COc1nsnc1N1CCOCC1", "note": "[TIMOLOL]", "Hit score": 0.174},
      {"smiles": "C=C1CC[C@H](O)C/C1=C/C=C1\\CCC[C@]2(C)[C@@H]([C@H](C)CC[C@@H](O)C(C)(C)O)CC[C@@H]12", "note": "[SECALCIFEROL]", "Hit score": 0.3632},
      {"smiles": "CC[C@]1(O)C[C@@H]2CN(CCc3c([nH]c4ccccc34)[C@@](C(=O)OC)(c3cc4c(cc3OC)N(C)[C@H]3[C@@](O)(C(=O)OC)[C@H](OC(C)=O)[C@]5(CC)C=CCN6CC[C@]43[C@@H]65)C2)C1", "note": "[VINBLASTINE]", "Hit score": 0.2235},
      {"smiles": "COc1ccccc1OCC(O)CO", "note": "(stereo not drawn) [GUAIFENESIN]", "Hit score": 0.2008},
      {"smiles": "CC1(C)S[C@@H]2[C@H](NC(=O)[C@H](N)c3ccc(O)cc3)C(=O)N2[C@H]1C(=O)[O-].[Na+]", "note": "[AMOXICILLIN SODIUM]", "Hit score": 0.05468},
      {"smiles": "Cc1cn(-c2cc(NC(=O)c3ccc(C)c(Nc4nccc(-c5cccnc5)n4)c3)cc(C(F)(F)F)c2)cn1", "note": "[NILOTINIB]", "Hit score": 0.4816},
      {"smiles": "CCc1cc2c(cc1CC)CC(NC[C@H](O)c1ccc(O)c3[nH]c(=O)ccc13)C2", "note": "[INDACATEROL]", "Hit score": -0.2891},
      {"smiles": "O=C1[C@H]2CCCC[C@H]2C(=O)N1CCCCN1CCN(c2nsc3ccccc23)CC1", "note": "[PEROSPIRONE]", "Hit score": 0.1455},
      {"smiles": "CCC(C)(Oc1ccc(C2(c3ccc(OC(C)(CC)C(=O)O)cc3)CCCCC2)cc1)C(=O)O", "note": "(stereo not drawn) [CLINOFIBRATE]", "Hit score": 0.1194},
      {"smiles": "COc1ccccc1OCCNCC(O)COc1cccc2[nH]c3ccccc3c12", "note": "(stereo not drawn) [CARVEDILOL]", "Hit score": 0.5244},
      {"smiles": "CC(C)OC(=O)[C@H](C)N[P@](=O)(OC[C@H]1O[C@@H](n2ccc(=O)[nH]c2=O)[C@](C)(F)[C@@H]1O)Oc1ccccc1", "note": "[SOFOSBUVIR]", "Hit score": 0.2045},
      {"smiles": "C[C@H](Nc1ncnc2nc[nH]c12)c1cc2cccc(Cl)c2c(=O)n1-c1ccccc1", "note": "[DUVELISIB]", "Hit score": 0.6035},
      {"smiles": "CN1[C@@H]2CC[C@H]1C[C@@H](OC(=O)[C@H](CO)c1ccccc1)C2", "note": "[HYOSCYAMINE]", "Hit score": 0.0469},
      {"smiles": "Clc1ccc(C(OCCN2CCCCC2)c2ccccc2)cc1", "note": "(stereo not drawn) [CLOPERASTINE]", "Hit score": 0.5618},
      {"smiles": "O=C(Nc1c(Cl)cncc1Cl)c1ccc(OC(F)F)c(OCC2CC2)c1", "note": "[ROFLUMILAST]", "Hit score": 0.1334},
      {"smiles": "C[C@]1(Cn2ccnn2)[C@H](C(=O)O)N2C(=O)C[C@H]2S1(=O)=O", "note": "[TAZOBACTAM]", "Hit score": 0.04532},
      {"smiles": "CC1(C)S[C@@H]2[C@H](NC(=O)COc3ccccc3)C(=O)N2[C@H]1C(=O)O", "note": "[PENICILLIN V]", "Hit score": 0.002553},
      {"smiles": "COc1ccc(NC(=O)c2ccc(C(=N)N(C)C)cc2)c(C(=O)Nc2ccc(Cl)cn2)c1", "note": "[BETRIXABAN]", "Hit score": 0.004778},
      {"smiles": "C[C@H](CCC(=O)O)[C@H]1CC[C@H]2[C@@H]3[C@H](O)C[C@@H]4C[C@H](O)CC[C@]4(C)[C@H]3C[C@H](O)[C@]12C", "note": "[CHOLIC ACID]", "Hit score": 0.1604},
      {"smiles": "OCC(O)COc1cccc2ccccc12", "note": "(stereo not drawn)", "Hit score": 0.1908},
      {"smiles": "CNC(=O)c1cccc(NC(=O)N2CCC(Oc3ccccc3Cl)CC2)c1", "Hit score": 0.1005},
      {"smiles": "CS(=O)(=O)c1ccc(C(=O)Nc2ccc(Cl)c(-c3ccccn3)c2)c(Cl)c1", "note": "[VISMODEGIB]", "Hit score": 0.5244},
      {"smiles": "CC[C@]12CCCN3CCc4c(n(c5ccccc45)C(=O)C1)[C@@H]32", "note": "[VINBURNINE]", "Hit score": 0.1621},
      {"smiles": "O=[N+]([O-])c1cncn1CCN1CCOCC1", "note": "[NIMORAZOLE]", "Hit score": 0.1444},
      {"smiles": "CC1(C)S[C@@H]2[C@H](NC(=O)Cc3ccccc3)C(=O)N2[C@H]1C(=O)O", "note": "[PENICILLIN G]", "Hit score": 0.164},
      {"smiles": "CCCCCCCC/C=C/CCCCCCCC(=O)OC[C@H]1O[C@@H](n2ccc(N)nc2=O)C(F)(F)[C@@H]1O", "note": "[GEMCITABINE ELAIDATE]", "Hit score": 0.08488},
      {"smiles": "CN[C@@H](C)[C@H](O)c1ccccc1.Cl", "note": "[EPHEDRINE HYDROCHLORIDE]", "Hit score": 0.3718},
      {"smiles": "CCCC(CCC)C(=O)O.CCCC(CCC)C(=O)[O-].[Na+]", "note": "[DIVALPROEX SODIUM]", "Hit score": 0.2277},
      {"smiles": "O=P(O)(O)C(Sc1ccc(Cl)cc1)P(=O)(O)O", "note": "[TILUDRONIC ACID]", "Hit score": 0.04613},
      {"smiles": "Cc1oc(=O)oc1COC(=O)C1=C([C@H]2CCCO2)S[C@@H]2[C@@H]([C@@H](C)O)C(=O)N12", "note": "[FAROPENEM MEDOXOMIL]", "Hit score": 0.000691},
      {"smiles": "C[C@]12CC[C@@H]3c4ccc(O)cc4CC[C@H]3[C@@H]1CC[C@@H]2OC(=O)CCC1CCCC1", "note": "[ESTRADIOL CYPIONATE]", "Hit score": 0.1681},
      {"smiles": "N#C[C@@]1(c2ccc3c(N)ncnn23)O[C@H](CO)[C@@H](O)[C@H]1O", "note": "[GS-441524]", "Hit score": 0.865},
      {"smiles": "OCCOCCN1CCN(C(c2ccccc2)c2ccc(Cl)cc2)CC1", "note": "(stereo not drawn) [HYDROXYZINE]", "Hit score": 0.00308},
      {"smiles": "CO[C@H]1C[C@@H]2CC[C@@H](C)[C@@](O)(O2)C(=O)C(=O)N2CCCC[C@H]2C(=O)O[C@H]([C@H](C)C[C@@H]2CC[C@H](n3cnnn3)[C@H](OC)C2)CC(=O)[C@H](C)/C=C(\\C)[C@@H](O)[C@@H](OC)C(=O)[C@H](C)C[C@H](C)/C=C/C=C/C=C/1C", "note": "[ZOTAROLIMUS]", "Hit score": 0.6315},
      {"smiles": "Nc1cccc2c(=O)[nH][nH]c(=O)c12.[Na+]", "Hit score": 0.2367},
      {"smiles": "Cc1ccc(/C=C2/C(=O)C3(C)CCC2C3(C)C)cc1", "note": "(stereo not drawn) [ENZACAMENE]", "Hit score": 0.1975},
      {"smiles": "CCCCCCC(=O)O[C@H]1CC[C@H]2[C@@H]3CCC4=CC(=O)CC[C@]4(C)[C@H]3CC[C@]12C", "note": "[TESTOSTERONE ENANTHATE]", "Hit score": 0.1237},
      {"smiles": "CC(C)NCC(O)COc1cccc2[nH]c3ccccc3c12", "note": "(stereo not drawn) [CARAZOLOL]", "Hit score": 0.4815},
      {"smiles": "COc1ccc(CN2CCN(C(c3ccc(F)cc3)c3ccc(F)cc3)CC2)c(OC)c1OC", "note": "[LOMERIZINE]", "Hit score": -0.04979}
    ]}
  ]
}
